Data on 63 compounds can be found in PubChem BioAssay AID1159524 (National Center for Advancing Translational Sciences (NCATS), 2015).

Among all 410,000 compounds or so, about 5,100 (1.2%) were called active. Another 8% or so got no clear call; they are omitted. The full list was thinned out, with actives kept by preference. Unmarked numbers belong to inactive results. The call rests on the fitted dose curve; tested in HEK293T cells.
On the % scale 0 is the no-effect control and ±100 the full control effect; potency means the concentration at half of the fitted maximal effect.

The test in a line: High Throughput Screening for Foot and Mouth Disease Virus Antivirals. Further: read-out not given here; nearly all actives have a fitted effect of over 45% in size. The following applies: FMDV antiviral cell-based qHTS; series mostly up to 57.9 µM; activity change, negative = inhibition: at the top concentration. A general note: In qHTS, concentration-response curves come from the screen itself.
In the case of `COc1ccc(-c2nc3ccccc3s2)cc1NC(=O)COc1ccccc1C`, the “activity change, negative = inhibition” value is 15.1%.

For the compound `O=C(c1cn(CC2CCCN(Cc3cc4ccccc4s3)C2)nn1)N1CCCC1` (stereo not drawn), the “activity change, negative = inhibition” value is -5.43%.

For `O=C(O)c1cc(S(=O)(=O)N(Cc2ccccc2)c2ccccc2)ccc1Cl`, the “activity change, negative = inhibition” value was 6.32%.

As to `CCCNS(=O)(=O)c1ccc(CCC(=O)N2CCCC2)cc1`, the “activity change, negative = inhibition” value is 11.1%.

For the compound `CN(c1ccccc1)S(=O)(=O)c1cc(C(=O)OCC(=O)N2CCN(C(=O)c3ccco3)CC2)ccc1Cl`, the Potency is 25.1 µM (active).

As for `Cc1cc(C)cc(Oc2nc3c(C)cccn3c(=O)c2/C=C(\C#N)C(=O)NC2CCS(=O)(=O)C2)c1` (stereo not drawn), the Potency is 22.4 µM (active).

As to `Cc1cnc(-n2ncc(C(=O)N3CCN(C(C)C)CC3)c2-c2ccco2)nc1-c1ccc(F)cc1`, the “activity change, negative = inhibition” value is -16%.

With `Nc1nnc(SCC(=O)Nc2ccc3nc(SCC(=O)Nc4ccccc4)sc3c2)s1`, the Potency is 20 µM (active).

Consider `O=c1c(-c2ccc(F)cc2)nc2cncnc2n1-c1ccccc1`, for which the “activity change, negative = inhibition” value is -1.48%.

Consider `Cc1cc(NC(=O)c2cccc(Cl)c2)ccc1-c1cc2ccccc2oc1=O`, for which the “activity change, negative = inhibition” value is 14.4%.

As for `Oc1c(Cl)cc(Cl)c(Cl)c1Cc1c(O)c(Cl)cc(Cl)c1Cl`, the Potency was 5.62 µM (active).

Turning to `Cc1ccc(N2CCN(C(=O)c3cccs3)CC2)c(C)c1`, the “activity change, negative = inhibition” value is -20.8%.

For the compound `Cc1nc2nc(NCc3cccc(Br)c3)[nH]n2c(=O)c1Cc1ccccc1`, the “activity change, negative = inhibition” value was -16.8%.

In the case of `COc1ccc(NC(C)=O)cc1NC(=O)CN1CCN(C2c3ccccc3-c3ccccc32)CC1`, the Potency was 31.6 µM (active).

As to `Fc1cccc(/C=N\N=C/c2cccc(F)c2)c1`, the “activity change, negative = inhibition” value was 48.9%.

Regarding `COc1ccc(-c2nc3sc(CCNC(=O)C(C)(C)C)c(C)n3n2)cc1`, the “activity change, negative = inhibition” value was -39.9%.

As to `NS(=O)(=O)c1ccc(CCNC(=O)c2ccc(Cl)c(S(=O)(=O)N3CCCCCC3)c2)cc1`, the Potency is 14.1 µM (active).

As to `Cc1cccc(-n2ncc(C(=O)N3CCC(C)CC3)c2C2CCN(C(=O)OC(C)(C)C)CC2)c1`, the “activity change, negative = inhibition” value is -4.72%.

Consider `CCCCNC(=O)c1ccc2c(c1)NC(=O)C(C(C)C)N2` (stereo not drawn), for which the “activity change, negative = inhibition” value is -8.61%.

As to `CCn1c(SCC(=O)Nc2nc(C)cs2)nnc1C(C)NC(=O)c1ccccc1` (stereo not drawn), the “activity change, negative = inhibition” value is -1.72%.

Regarding `Cc1ccc(-n2c(=O)c3cccnc3n2CC(=O)NCc2ccc(F)cc2)cc1C`, the Potency result was “inactive”.

On to `c1ccc(Cc2nn3c(Cn4cnc5ccccc54)nnc3s2)cc1`, for which the Potency was 14.1 µM (active).

Take `O=C(NCCN1CCOCC1)c1cnn(-c2nccc(-c3cccs3)n2)c1C1CC1`: the “activity change, negative = inhibition” value is -14.6%.

With `COc1ccc(-c2noc(-c3ccc(N4CCN(c5ccccc5)CC4)c([N+](=O)[O-])c3)n2)cc1OC`, the “activity change, negative = inhibition” value was -12.9%.

With `O=C(O)CCn1cc(C=C2C(=O)NC(=S)NC2=O)c(-c2cccc(Br)c2)n1`, the “activity change, negative = inhibition” value is 3.84%.

`Cc1ccc2nc(CNC(=O)c3ccccc3)[nH]c2c1`: the “activity change, negative = inhibition” value was 69.6%.

Regarding `COc1ccc(CCNS(=O)(=O)c2ccc(Cl)s2)cc1OC`, the “activity change, negative = inhibition” value was -8.08%.

`COc1cccc(CNC(=O)Cc2csc3nc(-c4ccccc4)cn23)c1`: the “activity change, negative = inhibition” value was 4.55%.

As to `Cc1n[nH]c(C)c1S(=O)(=O)N1CCCC(C(=O)NCC2COc3ccccc3O2)C1` (stereo not drawn), the “activity change, negative = inhibition” value was -9.84%.

With `Cc1ccc(-c2nc(C#N)c(NCCCn3ccnc3)o2)cc1`, the “activity change, negative = inhibition” value is 57.1%.

With `Cc1ccc(Nc2c3c(nc4ccccc24)CCC3)cc1`, the Potency was 17.8 µM (active).

For `Cc1ccc(CSc2nc3[nH]ncc3c(=O)[nH]2)cc1`, the “activity change, negative = inhibition” value was 0%.

As for `CC(CCC(=O)O)C1CCC2C3C(O)C[C@@H]4CC(O)CC[C@@]4(C)C3CC[C@@]12C` (stereo partly drawn), the Potency result is “inactive”.

Consider `O=c1c(-c2cc(F)cc(F)c2)nc2cnc(Oc3ccccc3)nc2n1C[C@H]1CCCO1`, for which the “activity change, negative = inhibition” value is -2.22%.

On to `c1ccc2c(Nc3ccncc3)nc(-c3ccoc3)nc2c1`, for which the “activity change, negative = inhibition” value is 2.01%.

`COc1ccccc1N1CCN(C(=O)c2ccc(Cl)c(S(=O)(=O)N3CCCC3)c2)CC1`: the Potency is 20 µM (active).

Take `Cn1c(=O)c(-c2ccccc2)nc2cnc(N3CCNCC3)nc21`: the “activity change, negative = inhibition” value is 6.27%.

As for `O=C(NCCc1ccc(F)cc1)c1ccc(S(=O)(=O)N2CCCCC2)cc1`, the “activity change, negative = inhibition” value is -11.9%.

Take `O=C(CC(O)(C(F)(F)F)C(F)(F)F)Nc1ccc(Cl)c(Cl)c1`: the Potency was 8.91 µM (active).

As to `O=C(Nc1nc2ccc(F)cc2s1)c1nc(SCc2ccccc2F)ncc1Cl`, the “activity change, negative = inhibition” value was -23.3%.

As for `COc1ccccc1NC(=O)c1oc2ccccc2c1NC(=O)COc1ccccc1OC`, the “activity change, negative = inhibition” value is 2.02%.

Regarding `CCCS(=O)(=O)NCc1c(C)ncc2c1CCN(C(=O)c1ccc(F)c(F)c1)C2`, the “activity change, negative = inhibition” value was -9.08%.

On to `COc1ccc(CCNC(=O)c2ccc3c(c2)nc(C)n3-c2ccc(Br)cc2)cc1OC`, for which the “activity change, negative = inhibition” value is 0%.

Take `CN(C)C(=O)c1ccc(-c2cncnc2NC2CCNCC2)cc1`: the “activity change, negative = inhibition” value was 0%.

Consider `O=C(COc1ccccc1Cl)Nc1ccc2nc(SCC(=O)N3CCCC3)sc2c1`, for which the Potency is 31.6 µM (active).

`COc1cc(C2c3c(oc4ccccc4c3=O)C(=O)N2c2nc(C)c(C)s2)ccc1O` (stereo not drawn): the “activity change, negative = inhibition” value was -11.5%.

Regarding `CCC(=O)Nc1ccc2nc(SCC(=O)N3CCc4ccccc43)sc2c1`, the “activity change, negative = inhibition” value was -19.9%.

As to `CCCc1nc2c([nH]1)C(c1cccnc1)C(C#N)=C(N)O2` (stereo not drawn), the “activity change, negative = inhibition” value is -18.1%.

On to `O=C(c1cc(C(F)(F)F)cc(C(F)(F)F)c1)N1CCC2(CC1)CN(c1ccncc1)C2`, for which the “activity change, negative = inhibition” value was 9.6%.

On to `CCC(C)NC(=O)Cn1c(=O)n(-c2ccc(Cl)cc2)c(=O)c2c3c(sc21)CCCC3` (stereo not drawn), for which the “activity change, negative = inhibition” value is -21.7%.

As to `COc1ccccc1N1CCN(C2C(=O)c3ccccc3N2C(C)=O)CC1` (stereo not drawn), the “activity change, negative = inhibition” value was -8.94%.

For `CC(C)NC[C@H](O)c1ccc2ccccc2c1`, the “activity change, negative = inhibition” value was -13.9%.

On to `O=c1cnc2cnc(Nc3ccccc3)nc2n1Cc1ccc(F)cc1`, for which the “activity change, negative = inhibition” value was -18.2%.

As for `CC(=O)OC1C2(CC3N4C(=O)C5(CO)SSC4(CC31O)C(=O)N5C)OC(C)C(C)(C)C2=O` (stereo not drawn), the Potency is 2 µM (active).

With `CCOc1ccc(N(Cc2ccccc2)C(=O)c2nc(S(C)(=O)=O)ncc2Cl)cc1`, the Potency is 15.8 µM (active).

As for `C=CCN1C(=O)NC(=O)/C(=C/c2ccc(OCC(=O)Nc3ccc(C)cc3)cc2)C1=O`, the “activity change, negative = inhibition” value is 17%.

`COc1cccc(Cn2c(=O)c(-c3cc(F)cc(F)c3)nc3cnc(OC)nc32)c1`: the “activity change, negative = inhibition” value is -4.74%.

As for `CCC(C)[C@@H](N)C(=O)O` (stereo partly drawn), the “activity change, negative = inhibition” value is 0.711%.

For the compound `CCOC(=O)c1c(NC(=O)c2cc(-c3ccc(Cl)cc3)on2)sc2c1CCCC2`, the “activity change, negative = inhibition” value is -19.7%.

On to `Cc1c(C(=O)OC(C)C)sc(NC(=O)c2cccnc2)c1C#N`, for which the “activity change, negative = inhibition” value is -17.2%.

In the case of `COc1ccc(CCNc2ncnc3c2cnn3-c2ccc(C)cc2)cc1`, the “activity change, negative = inhibition” value is -11.5%.

For the compound `Cc1nc2cnc(N3CCN(C)CC3)nc2n(CCC#N)c1=O`, the “activity change, negative = inhibition” value was -6.36%.

`CC(C)C(=O)NC(C)c1nnc2n1CCN(Cc1cccc3ncccc13)CC2` (stereo not drawn): the Potency entry was “inactive”.
